Screens: PubChem, National Center for Advancing Translational Sciences (NCATS)
This is a sample that favours compounds with a hit; in the whole collection about 1.3% have one here.
BRCA1 expr act: qHTS Assay to Identify Small Molecule Activators of BRCA1 Expression; MCF7-BRCA1-FFLuc reporter, luminescence, 48 h; response scale: scaled: vehicle 0%, 10 µM genistein 100%; Potency, µM (doses to about 46.1 µM), for the others: at the highest dose activation, usual class: activators; 1.1% of 380,000 active; note: potency is the fitted concentration of half-maximal effect; nearly all actives have a fitted effect of over 80% in size
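First, MCF7-BRCA1-FFLuc cells (2000/well) attach for 2 h; next, compounds are pin-added and incubated 48 h at 37 °C; finally, luciferase reagent is added and luminescence read after 15 min.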
a7 integrin act: qHTS for Activators of Integrin-Mediated Alleviation for Muscular Dystrophy; alpha7betagal myoblasts, beta-gal FDG fluorescence, 48 h; Potency, µM (top dose mostly 38.3 µM), for the others: at the highest dose activation, usual class: activators; 0.064% of 350,000 active;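 note: potency is the fitted concentration of half-maximal effect; 100% = response of the positive control SU9516; nearly all actives have a fitted effect of over 60% in size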
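alpha7betagal+/- myoblasts (passage 13, 250/well) treated 48 h at 37C with compounds at 1:260 dilution of DMSO stock. Lysed, then beta-galactosidase activity read as FDG fluorescence (ex 480/em 540) after 30 min, with pre-read for autofluorescence.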
PKM2 activator: qHTS Assay for Activators of Human Muscle isoform 2 Pyruvate Kinase | purified PKM2, Kinase-Glo ATP luminescence, activation; response scale: 0% is enzyme alone, no compound | 0.34% of 260,000 active | Potency, µM (highest dose often 57.5 µM), for inactives: top-dose activation, actives largely listed as activators | Pyruvate kinase PKM (Homo sapiens), P14618 | AID 1631, 2009; note: potency is the fitted concentration of half-maximal effect; % is set by controls: 0 for no effect and ±100 for the full control effect; nearly all actives have a fitted effect of over 55% in size
Target sequence (P14618 whole entry, looked up, canonical isoform): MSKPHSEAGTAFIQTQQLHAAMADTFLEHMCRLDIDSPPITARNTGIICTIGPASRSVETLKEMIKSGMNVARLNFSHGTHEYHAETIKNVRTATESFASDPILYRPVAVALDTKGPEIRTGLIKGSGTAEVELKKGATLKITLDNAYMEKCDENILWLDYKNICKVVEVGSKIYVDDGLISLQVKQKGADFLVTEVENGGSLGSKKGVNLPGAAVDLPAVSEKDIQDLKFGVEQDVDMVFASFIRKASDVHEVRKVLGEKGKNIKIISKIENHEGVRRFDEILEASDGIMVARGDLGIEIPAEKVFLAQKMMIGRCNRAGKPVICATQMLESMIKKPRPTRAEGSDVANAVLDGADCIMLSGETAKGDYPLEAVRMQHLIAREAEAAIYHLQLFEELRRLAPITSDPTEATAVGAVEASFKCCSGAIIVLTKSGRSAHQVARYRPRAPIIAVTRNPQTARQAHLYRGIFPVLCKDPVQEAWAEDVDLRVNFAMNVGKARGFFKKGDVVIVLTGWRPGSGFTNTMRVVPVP
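ATP formation by purified human PK-M2, quantified via coupled luciferase luminescence after 1 h at room temperature with 0.1 mM ADP and 0.5 mM PEP final.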
IL2 activator: qHTS of IL-2 Activators. IL-2 activation reporter assay, cell-based qHTS; stimulated with anti-CD3/CD4/CD28 beads; in transgenic mouse T cells. activation, % (series mostly up to about 46 µM). 0.065% of 360,000 active. AID 652025, 2013; in the data active = activation above about 50%; inconclusive = mostly about 30% to 49%; note: 0% is about no effect
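EGFP and DsRed fluorescence is measured by plate cytometry in unstimulated transgenic mouse T cells exposed to compound for 60 minutes, then stimulated 18 hours at 37 degrees C with anti-CD3/anti-CD4 beads plus anti-CD28.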
Apoferritin bind: qHTS Assay for Identification of Novel General Anesthetics; Potency, µM (doses to about 77.5 µM), without a hit: top-dose activity change, negative = displacement, hits mostly inhibitors; apoferritin/1-aminoanthracene competitive binding, fluorescence; Ferritin light chain (Equus caballus), P02791; 0.074% of 350,000 active; AID 485281, 2010; note: potency is the fitted concentration of half-maximal effect; % is set by controls: 0 for no effect and ±100 for the full control effect; nearly all actives have a fitted effect of over 20% in size
Target sequence (P02791 2-175 limits assumed): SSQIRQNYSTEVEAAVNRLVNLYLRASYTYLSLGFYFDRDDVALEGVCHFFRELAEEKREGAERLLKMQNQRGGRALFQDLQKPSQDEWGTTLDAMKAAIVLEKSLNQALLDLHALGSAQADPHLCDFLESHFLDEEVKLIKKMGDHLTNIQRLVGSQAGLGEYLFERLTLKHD
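Apoferritin-based anesthetic binding model; compound displacement of fluorescent 1-AMA measured as endpoint fluorescence after 10 minutes at room temperature, scaled to free-ligand and complex controls.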
Numbers without * were called inactive; ? = inconclusive; / = not tested or not shown; [ ] = dose if it differs, or a comment. Unless noted, calls come from the whole dose curve; as a rule, active = well fitted curve in the direction sought with a large enough effect; inconclusive = small, poorly fitted or top-dose-only effect, or another doubt; inactive = no such curve, though single readings can be large; an effect the other way counts as inactive or inconclusive.

SMILES | BRCA1 expr act | a7 integrin act | PKM2 activator | IL2 activator | Apoferritin bind
Nc1nc(SCC(=O)Nc2ccc([N+](=O)[O-])cc2Br)n[nH]1 | 20.0% | -38.4% | 3.16µM* | 1.6 | -12.8%
Cc1ccc(-c2csnn2)cc1 | 0.5% | 10µM* | 6.8% | 3.5 | -2.8%
COc1ccc(/C=N/Nc2nc(-c3ccc(C)cc3)c(NC(C)=O)s2)cc1 | 22.1% | 0.0% | ? | 1.3 | -5.1%
COc1ccc(N=Cc2nc(-c3ccccc3)oc2OC(=O)c2ccccc2)cc1 | 6.31µM* | 25.2% | -10.3% | -1.9 | 3.2%
O=C(Nc1ncccc1Cl)c1ccc2c(c1)OCCO2 | 8.91µM* | 0.0% | -25.0% | 0.1 | -6.0%
COc1ccccc1N1CCN(/N=C/c2ccc([N+](=O)[O-])cc2)CC1 | 5.01µM* | -25.6% | -0.5% | 0.1 | -5.9%
C=CCn1c(COc2ccccc2)nnc1SCc1ccc(C#N)cc1 | -26.9% | -4.2% | -1.7% | -1.4 | -17.9%
O=[N+]([O-])c1ccc2c(c1)C=C/C2=C\c1ccccc1 | 2.4% | / | / | / | /
CC(=O)c1ccc(NC(=O)C2CCCN(S(=O)(=O)c3cn(C)cn3)C2)cc1 (stereo not given) | / | / | / | / | 28.5%
O=C(Nc1ccccc1-c1cn2c(CN3CCNCC3)csc2n1)c1cnc2ccccc2n1 | -69.1% | / | / | / | /
Cc1ccc(C(=O)c2ncc[nH]2)cc1 | 14.1µM* | -16.4% | / | 1.5 | /
COCCn1c(CNC(=O)c2cccc(C)c2)nc2cccnc21 | / | / | / | / | -4.4%
O=C(N/N=C/c1ccc(-n2ccnc2)cc1)c1cccs1 | 11.2µM* | 2.8% | -9.5% | -1.5 | -4.9%
Cc1ccc(-n2c(CCC(=O)O)ccc2-c2cccs2)cc1Cl | / | / | / | / | 6.0%
O=C(Nc1ccccn1)c1ccc2c(c1)OCCO2 | -19.1% | 5.4% | -42.6% | 0.0 | -3.6%
CC(C)(C)c1ccc(OCCC(=O)NC2=NCCS2)cc1 | -25.3% | -8.9% | -10.1% | -1.2 | 12.6µM*
CCOc1ccc(S(=O)(=O)Nc2nc3ccccc3nc2-n2ccc(=NC(=O)c3cccs3)cc2)cc1 | 12.1% | ? | 5.4% | ? | -14.5%
COc1ccc(-c2nc3c(c4c2C[C@H](c2ccccc2)OC4)CN(S(=O)(=O)c2ccc(Cl)c4nonc24)CC3)c(C)c1 | / | / | -1.2%[11.5 µM] | / | /
O=C(CSc1nc2ccc(Cl)cc2[nH]1)c1ccc2c(c1)OCO2 | 0.9% | 22.4% | 7.94µM* | -2.0 | ?
O=C(NCc1ccc2c(c1)OCO2)c1cnc2n(c1=O)CCS2 | 39.0% | 12.9% | 6.5% | 2.7 | -13.3%
C#CCCCO/N=C1/C[C@@H](O)[C@@H](O)[C@@H]2[C@@H]3C(=O)N(Cc4ccccc4)C(=O)[C@H]3CC[C@@H]12 | / | / | / | / | -10.6%[15.3 µM]
COCc1nc2oc3ccc(C)cc3c(=O)c2cc1C(=O)OC | 3.16µM* | -29.8% | / | 0.0 | 5.9%
Cc1ccc(-n2ncc(Cl)c2C(=O)NCc2ccccc2)cc1 | 11.2µM* | -20.0% | / | -2.9 | -10.4%
Clc1ccc(OCc2cn3ccccc3n2)c2ncccc12 | 3.16µM* | 24.5% | -1.9% | -1.0 | -10.8%
O=C(Nc1ccc(C(F)(F)F)cc1)c1ccc2nc[nH]c2c1 | 8.3% | 12.3% | -17.2% | -0.6 | 0.9%
SMILES | BRCA1 expr act | a7 integrin act | PKM2 activator | IL2 activator | Apoferritin bind
CCCC(=O)N1CCN(c2nc3ccccc3s2)CC1 | ? | 2.0% | / | 0.0 | -6.4%
CCn1cc([N+](=O)[O-])c(C(=O)Nc2ccc3c(c2)OCCO3)n1 | 5.01µM* | -1.8% | -13.5% | -2.4 | -18.5%
COc1cccc2c1C(=O)c1c(O)c3c(c(O)c1C2=O)C[C@](O)(C(=O)CO)C[C@H]3O[C@@H]1C[C@H](N)[C@H](O)[C@H](C)O1 | / | / | / | / | 1.0%[29.3 µM]
CN(C)c1ccc(N=Cc2nc(-c3ccccc3)oc2OC(=O)c2cccc(Br)c2)cc1 | 3.16µM* | 14.6% | 0.7% | 1.4 | 7.0%
COc1cc2c(NC3CCN(C)CC3)nc(N3CCCN(C)CC3)nc2cc1OCC1CCCCN1 (stereo not given) | -55.2% | / | / | / | /
COc1ccc(Cn2c3ccc(OC)cc3c3nc4ccccc4nc32)cc1 | -11.2% | 1.9% | 8.6% | 266.8* | 6.5%
COc1cccc2c(=O)c(C(=O)NCCc3ccccc3)c[nH]c12 | 10µM* | -23.9% | / | -0.1 | /
COC(=O)CN1C(=O)S/C(=C/c2ccc(N3CCCCC3)o2)C1=O | 10µM* | -69.0% | ? | 25.6 | ?
COc1ccc(Nc2ncnc3sccc23)cc1 | 7.08µM* | 19.6% | -5.6% | -0.9 | -6.0%
O=C(O)c1cc(NS(=O)(=O)c2ccc3ccccc3c2)ccc1O | -17.9% | ? | / | 0.8 | -1.0%
CCOC(=O)Cc1csc(NC(=O)c2cccs2)n1 | 33.9% | 25.7% | -13.8% | 0.6 | -17.3%
Cn1c(=O)c2sccc2n2c(CCC(=O)N3CCN(c4cccc(Cl)c4)CC3)nnc12 | 2.6% | / | / | / | -3.5%
Cc1ccc(-c2csc(N)n2)cc1 | 10µM* | 0.0% | / | -0.2 | /
O=c1c2ccccc2nc2c3ccccc3cnn12 | 7.94µM* | -28.4% | -7.1% | 1.8 | -4.9%
CCCN1CNc2c(c(=O)[nH]c(=S)n2CCc2cc(C)cc(C)c2)C1 | -9.8% | / | / | / | /
CCOc1ccc(NC(=O)CN2CCN(CC(=O)Nc3ccccc3OCC)CC2)cc1 | / | / | / | / | -7.3%
Cn1c(-c2ccc(CN3CCCCC3)o2)nc2ccccc21 | 3.16µM* | -19.6% | -9.5% | 0.3 | -10.4%
Cc1csc(NC(=O)c2ccncc2)n1 | -20.4% | -20.8% | 0.1% | -3.0 | -3.7%
CC1=C(/C=C/C(C)=C/C=C/C(C)=C/C(=O)O)C(C)(C)CCC1O (stereo not given) | / | / | / | / | -17.2%
O=C(Cc1c[nH]c2ccccc12)N1CCc2ccccc21 | 11.2µM* | -7.7% | 5.2% | 2.5 | ?
O=C(COc1ccccc1O)c1cccs1 | 23.4% | 3.1% | -0.3% | -0.3 | 28.2µM*
COc1ccc2oc(=O)c(-c3nnc(N)s3)cc2c1 | 14.1µM* | 3.9% | -4.4% | 1.4 | 262.6%
Brc1cccc[n+]1CCCC[n+]1ccccc1Br | 0.0% | / | / | / | /
CCN1C(=O)c2cccc3c(S(=O)(=O)Nc4ccncc4)ccc1c23 | -25.5% | 4.9% | 0.7% | -3.7 | 589.1%
O=C(NCc1cccc(Cl)c1)N1CCN(S(=O)(=O)c2ccccc2F)CC1 | 0.0% | 1.0% | 14.1µM* | -2.6 | -11.2%
CSCC[C@H](NC(=O)c1ccc(NC[C@@H](N)CS)cc1-c1ccccc1)C(=O)O | / | / | / | / | -13.1%
OC(c1ccccc1)c1ncc(-c2ccccc2Cl)[nH]1 (stereo not given) | 10µM* | / | / | 0.6 | /
CC(=O)n1nc(-c2ccc(C)cc2)nc1NCc1ccco1 | 5.01µM* | 13.1% | 1.0% | 0.3 | -7.0%
